PubChem BioAssay (EPA / NIEHS)
Records with an inconclusive call do not appear. Active and inactive are the calls of the source. Rule for the calls: active = hit-call score of the fitted dose curve at least 0.9, where 1 is the maximum; inconclusive = response in the unintended direction; inactive = score below 0.9.

Tests used:
[1] = tested on: rat Adrenergic, Alpha 1B Receptor (Adra1B), gene 24173; test: NVS_GPCR_rAdra1B: NovaScreen (NVS) G Protein-Coupled Receptor Assay for rat Adrenergic, Alpha 1B Receptor (Adra1B) (AID 2283297)
Procedure, shortened: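 Rat liver membranes, radioligand displacement with filter-based scintillation detection, 1 h incubation. Primary screen in duplicate at 25 uM; actives retested in concentration series; activity relative to DMSO.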

[2] = target: rat Adrenergic Receptor, Alpha 2 (Adra2), Non-selective Binding, Adra2a (gene 25083) (UniProt P22909); test: NVS_GPCR_rAdra2_NonSelective: NovaScreen (NVS) G Protein-Coupled Receptor Assay for rat Adrenergic Receptor, Alpha 2 (Adra2), Non-selective Binding (AID 2283299)
Sequence of rat Adrenergic Receptor, Alpha 2 (Adra2), Non-selective Binding, Adra2a (gene 25083) (P22909 whole entry, looked up): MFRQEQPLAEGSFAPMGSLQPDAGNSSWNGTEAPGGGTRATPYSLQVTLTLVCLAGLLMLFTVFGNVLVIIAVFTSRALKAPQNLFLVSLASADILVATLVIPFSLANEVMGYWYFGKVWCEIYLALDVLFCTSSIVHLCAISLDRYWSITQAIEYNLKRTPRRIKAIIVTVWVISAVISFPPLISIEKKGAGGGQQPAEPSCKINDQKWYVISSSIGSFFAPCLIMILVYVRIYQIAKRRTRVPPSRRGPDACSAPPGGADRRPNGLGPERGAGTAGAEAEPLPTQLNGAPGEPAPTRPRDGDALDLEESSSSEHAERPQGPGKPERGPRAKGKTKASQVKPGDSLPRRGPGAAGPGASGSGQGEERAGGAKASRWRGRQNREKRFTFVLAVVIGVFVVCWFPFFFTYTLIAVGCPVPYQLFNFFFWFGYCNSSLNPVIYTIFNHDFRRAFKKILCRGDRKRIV
Method: (§1) NVS_GPCR_rAdra2_NonSelective is a biochemical, single-readout assay that uses extracted gene-proteins from Rat cortical membranes in a tissue-based cell-free assay. Measurements were taken 1.25 hours after chemical dosing in a 48-well plate.NVS_GPCR_rAdra2_NonSelective is one of one assay component(s) measured or calculated from the NVS_GPCR_rAdra2_NonSelective assay. It is designed to make measurements of radioligand binding, a form of binding reporter, as detected with scintillation counting signals by Filter-based radiodetection technology.Data from the assay component NVS_GPCR_rAdra2_NonSelective was analyzed into 1 assay endpoint. This assay endpoint, NVS_GPCR_rAdra2_NonSelective, was analyzed in the positive analysis fitting direction relative to DMSO as the negative control and baseline of activity. Using a type of binding reporter, loss-of-signal activity can be used to understand changes in the binding as they relate to the gene Adra2a. Furthermore, this assay endpoint can be referred to as a primary readout, because the performed assay has only produced 1 assay endpoint. To generalize the intended target to other relatable targets, this assay endpoint is annotated to the gpcr intended target family, where the subfamily is rhodopsin-like receptor.
Binding assays used specific radioligands (tritiated, iodinated) with non-radioactive competitive displacement ligands in agonist or antagonist protocols (as indicated) and various reference compounds and inhibitors to titrate specific binding to receptors and transporters. Most enzyme assays (CYPs, kinases, phosphatases, proteases, HDACs) used recombinant protein and specific substrates (fluorescence mostly, some colorimetric and radioactive) and inhibitors, followed by a biochemical separation of substrate and product. All assays for the biochemical HTS were initially run in duplicate at a single concentration (10 uM for CYP450 assays and 25 uM for all others). […] Each assay was run with positive and negative controls, and concurrent controls on every plate. The follow-up (secondary) screen tested active chemical-pairs in concentration series, as well as a few additional assays not tested in the primary screen, some selected negative inactives, and several cases re-run in the concentration series for confirmatory purposes.

[3] = target: rat Neurokinin-3 Receptor (NK3), Tacr3 (gene 24808) (UniProt P16177); test: NVS_GPCR_rNK3: NovaScreen (NVS) G Protein-Coupled Receptor Assay for rat Neurokinin-3 Receptor (NK3) (AID 2283310)
Sequence of rat Neurokinin-3 Receptor (NK3), Tacr3 (gene 24808) (P16177 whole entry, looked up): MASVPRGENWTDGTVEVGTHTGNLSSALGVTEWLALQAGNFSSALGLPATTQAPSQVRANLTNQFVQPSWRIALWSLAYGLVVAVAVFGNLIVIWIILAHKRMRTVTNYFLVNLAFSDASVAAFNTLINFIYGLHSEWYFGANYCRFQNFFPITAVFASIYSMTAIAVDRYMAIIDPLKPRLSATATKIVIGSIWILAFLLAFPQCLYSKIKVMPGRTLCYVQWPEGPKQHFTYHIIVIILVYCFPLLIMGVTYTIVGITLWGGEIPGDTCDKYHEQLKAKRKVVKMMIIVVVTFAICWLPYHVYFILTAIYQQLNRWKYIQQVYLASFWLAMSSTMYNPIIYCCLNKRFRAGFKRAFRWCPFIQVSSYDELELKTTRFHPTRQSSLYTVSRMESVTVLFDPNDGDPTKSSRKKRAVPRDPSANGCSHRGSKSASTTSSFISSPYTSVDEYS
Procedure, shortened: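 Rat cortical membranes; radioligand binding with filtration and scintillation counting, 2 h after dosing. Primary screen in duplicate at 25 uM, then concentration-response up to 50 uM; loss of binding signal relative to DMSO.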

[4] = target: rat Adrenergic Receptor, Beta (Adrb), Non-selective Binding, Adrb1 (gene 24925) (UniProt P18090); test: NVS_GPCR_rAdrb_NonSelective: NovaScreen (NVS) G Protein-Coupled Receptor Assay for rat Adrenergic Receptor, Beta (Adrb), Non-selective Binding (AID 2283298)
Sequence of rat Adrenergic Receptor, Beta (Adrb), Non-selective Binding, Adrb1 (gene 24925) (P18090 whole entry, looked up): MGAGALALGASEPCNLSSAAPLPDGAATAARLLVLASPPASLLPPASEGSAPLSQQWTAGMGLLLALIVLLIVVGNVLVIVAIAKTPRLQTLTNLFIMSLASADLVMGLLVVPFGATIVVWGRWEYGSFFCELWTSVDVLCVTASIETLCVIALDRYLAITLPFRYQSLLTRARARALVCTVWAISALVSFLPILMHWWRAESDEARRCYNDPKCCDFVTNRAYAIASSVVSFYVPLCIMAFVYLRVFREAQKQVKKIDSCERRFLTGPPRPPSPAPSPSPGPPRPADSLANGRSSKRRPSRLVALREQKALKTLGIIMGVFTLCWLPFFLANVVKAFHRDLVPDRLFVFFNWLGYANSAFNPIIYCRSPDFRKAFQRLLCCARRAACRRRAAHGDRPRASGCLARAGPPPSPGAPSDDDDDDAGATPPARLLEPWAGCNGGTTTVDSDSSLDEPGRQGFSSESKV
Method: as §1, with “NVS_GPCR_rAdrb_NonSelective” for “NVS_GPCR_rAdra2_NonSelective”, “1 hour” for “1.25 hours”, “plate.NVS_GPCR_rAdrb_NonSelective” for “plate.NVS_GPCR_rAdra2_NonSelective”, “NVS_GPCR_rAdrb_NonSelective,” for “NVS_GPCR_rAdra2_NonSelective,”, “Adrb1.” for “Adra2a.”
(§2) Binding assays used specific radioligands (tritiated, iodinated) with non-radioactive competitive displacement ligands in agonist or antagonist protocols (as indicated) and various reference compounds and inhibitors to titrate specific binding to receptors and transporters. Most enzyme assays (CYPs, kinases, phosphatases, proteases, HDACs) used recombinant protein and specific substrates (fluorescence mostly, some colorimetric and radioactive) and inhibitors, followed by a biochemical separation of substrate and product. All assays for the biochemical HTS were initially run in duplicate at a single concentration (10 uM for CYP450 assays and 25 uM for all others). Assay-chemical combinations meeting a pre-defined threshold (e.g., 30% inhibition and other criteria defined below) were then run in singleton concentration-response format with maximum concentration of 20 uM for CYPs and 50 uM for all others. Each assay was run with positive and negative controls, and concurrent controls on every plate. The follow-up (secondary) screen tested active chemical-pairs in concentration series, as well as a few additional assays not tested in the primary screen, some selected negative inactives, and several cases re-run in the concentration series for confirmatory purposes.

[5] = target: Adra2b (gene 24174) (UniProt P19328); test: NVS_GPCR_rmAdra2B: NovaScreen (NVS) G Protein-Coupled Receptor Assay for hybird cells Adrenergic, Alpha 2B Receptor (Adra2B) (AID 2283306)
Sequence of Adra2b (gene 24174) (P19328 whole entry, looked up): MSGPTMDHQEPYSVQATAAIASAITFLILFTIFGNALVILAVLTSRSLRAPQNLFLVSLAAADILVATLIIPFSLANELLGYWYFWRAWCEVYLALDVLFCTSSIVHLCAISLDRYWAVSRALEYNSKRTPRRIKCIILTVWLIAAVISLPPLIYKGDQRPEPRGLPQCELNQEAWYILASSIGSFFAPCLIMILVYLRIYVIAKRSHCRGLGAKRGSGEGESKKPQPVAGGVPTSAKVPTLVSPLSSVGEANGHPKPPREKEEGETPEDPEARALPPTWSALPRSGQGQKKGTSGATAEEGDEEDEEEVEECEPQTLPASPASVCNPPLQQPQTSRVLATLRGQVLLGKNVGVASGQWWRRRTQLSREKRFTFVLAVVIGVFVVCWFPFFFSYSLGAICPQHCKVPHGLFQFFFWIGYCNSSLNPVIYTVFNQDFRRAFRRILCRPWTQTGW
Procedure, shortened: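 Radioligand filter-binding assay on membrane proteins from neuroglioma/blastoma hybrid cells (rodent), 1 h after dosing; scintillation counting, loss of signal vs DMSO. Primary screen in duplicate at 25 uM, actives then run in concentration series.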

[6] = target: rat Opioid Receptor, Non-selective Sodium (Na+) Binding, Oprm1 (gene 25601) (UniProt P33535); test: NVS_GPCR_rOpiate_NonSelectiveNa: NovaScreen (NVS) G Protein-Coupled Receptor Assay for rat Opioid Receptor, Non-selective Sodium (Na+) Binding (AID 2283311)
Sequence of rat Opioid Receptor, Non-selective Sodium (Na+) Binding, Oprm1 (gene 25601) (P33535 whole entry, looked up): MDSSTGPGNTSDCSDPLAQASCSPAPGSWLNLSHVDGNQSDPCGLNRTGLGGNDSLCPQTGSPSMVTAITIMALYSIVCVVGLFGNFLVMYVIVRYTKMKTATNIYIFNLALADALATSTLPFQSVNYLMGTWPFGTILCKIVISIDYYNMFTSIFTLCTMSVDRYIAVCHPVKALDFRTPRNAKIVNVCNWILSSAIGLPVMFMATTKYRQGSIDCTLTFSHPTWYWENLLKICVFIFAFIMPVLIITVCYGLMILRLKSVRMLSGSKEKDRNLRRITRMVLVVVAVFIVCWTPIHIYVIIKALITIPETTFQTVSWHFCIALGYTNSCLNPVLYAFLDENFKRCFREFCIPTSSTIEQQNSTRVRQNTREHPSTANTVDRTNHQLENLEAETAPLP
Method: as §1, with “NVS_GPCR_rOpiate_NonSelectiveNa” for “NVS_GPCR_rAdra2_NonSelective”, “forebrain” for “cortical”, “1.5” for “1.25”, “plate.NVS_GPCR_rOpiate_NonSelectiveNa” for “plate.NVS_GPCR_rAdra2_NonSelective”, “NVS_GPCR_rOpiate_NonSelectiveNa,” for “NVS_GPCR_rAdra2_NonSelective,”, “Oprm1.” for “Adra2a.”
as §2

[7] = target: rat Neurokinin-1 Receptor (NK1), Tacr1 (gene 24807) (UniProt P14600); test: NVS_GPCR_rNK1: NovaScreen (NVS) G Protein-Coupled Receptor Assay for rat Neurokinin-1 Receptor (NK1) (AID 2283309)
Sequence of rat Neurokinin-1 Receptor (NK1), Tacr1 (gene 24807) (P14600 whole entry, looked up): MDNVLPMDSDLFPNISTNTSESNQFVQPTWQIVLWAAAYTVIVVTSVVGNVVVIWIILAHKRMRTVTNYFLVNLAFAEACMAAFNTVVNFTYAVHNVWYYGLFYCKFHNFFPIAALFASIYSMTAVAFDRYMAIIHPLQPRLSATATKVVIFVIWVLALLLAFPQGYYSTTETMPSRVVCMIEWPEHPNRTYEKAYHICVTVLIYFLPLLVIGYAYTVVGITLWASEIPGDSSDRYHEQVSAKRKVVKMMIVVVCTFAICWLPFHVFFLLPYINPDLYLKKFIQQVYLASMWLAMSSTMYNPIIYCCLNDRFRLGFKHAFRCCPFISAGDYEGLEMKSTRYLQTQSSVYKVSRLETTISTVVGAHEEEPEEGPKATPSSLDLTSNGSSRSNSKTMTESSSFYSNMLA
Procedure, shortened: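 Rat submaxillary gland membranes; radioligand displacement read by filter-based scintillation counting after 1 h. Primary screen in duplicate at 25 uM; actives retested in concentration series; loss of binding fitted versus DMSO.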

[8] = target: rat Gamma-Aminobutyric Acid Type B Receptor (GABBR), Gabbr1 (gene 81657) (UniProt Q9Z0U4); test: NVS_GPCR_rGABBR: NovaScreen (NVS) G Protein-Coupled Receptor Assay for rat Gamma-Aminobutyric Acid Type B Receptor (GABBR) (AID 2283301)
Sequence of rat Gamma-Aminobutyric Acid Type B Receptor (GABBR), Gabbr1 (gene 81657) (Q9Z0U4 whole entry, looked up): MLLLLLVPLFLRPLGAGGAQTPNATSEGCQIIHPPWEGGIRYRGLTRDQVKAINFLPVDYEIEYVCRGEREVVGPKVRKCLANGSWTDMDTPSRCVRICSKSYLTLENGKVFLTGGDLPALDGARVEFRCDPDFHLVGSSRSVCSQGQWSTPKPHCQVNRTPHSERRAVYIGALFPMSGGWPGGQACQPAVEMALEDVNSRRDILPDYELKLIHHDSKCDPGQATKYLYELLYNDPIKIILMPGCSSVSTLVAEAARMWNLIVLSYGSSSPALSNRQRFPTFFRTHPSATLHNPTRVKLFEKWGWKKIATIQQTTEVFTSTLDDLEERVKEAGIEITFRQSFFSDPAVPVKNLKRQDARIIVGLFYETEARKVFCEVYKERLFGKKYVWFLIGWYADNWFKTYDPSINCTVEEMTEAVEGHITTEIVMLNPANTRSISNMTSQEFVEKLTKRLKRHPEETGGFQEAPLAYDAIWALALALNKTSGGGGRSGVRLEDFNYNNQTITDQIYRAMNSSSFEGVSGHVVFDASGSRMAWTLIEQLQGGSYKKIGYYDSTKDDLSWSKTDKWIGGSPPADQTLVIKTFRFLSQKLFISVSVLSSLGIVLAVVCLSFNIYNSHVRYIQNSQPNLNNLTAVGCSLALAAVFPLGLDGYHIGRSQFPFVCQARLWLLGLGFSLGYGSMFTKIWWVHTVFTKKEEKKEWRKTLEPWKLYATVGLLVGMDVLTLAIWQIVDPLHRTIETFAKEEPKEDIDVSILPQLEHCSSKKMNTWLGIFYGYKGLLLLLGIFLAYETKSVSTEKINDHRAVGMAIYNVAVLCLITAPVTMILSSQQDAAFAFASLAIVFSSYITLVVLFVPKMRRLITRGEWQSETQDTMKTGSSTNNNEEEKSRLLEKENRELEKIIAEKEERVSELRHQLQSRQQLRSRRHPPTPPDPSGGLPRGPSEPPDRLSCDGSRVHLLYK
Procedure, shortened: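 Radioligand displacement on rat cortical membranes, 1 h, filter-based scintillation counting. Primary screen at 25 uM in duplicate; compounds passing threshold re-tested in concentration-response up to 50 uM; loss of binding fitted against DMSO.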

[9] = target: rat Neonicotinoid receptor (NNR), Chrna7 (gene 25302) (UniProt Q05941); test: NVS_LGIC_rNNR_BungSens: NovaScreen (NVS) Ligand-Gated Ion Channel Assay for rat Neonicotinoid receptor (NNR) (AID 2283315)
Sequence of rat Neonicotinoid receptor (NNR), Chrna7 (gene 25302) (Q05941 whole entry, looked up): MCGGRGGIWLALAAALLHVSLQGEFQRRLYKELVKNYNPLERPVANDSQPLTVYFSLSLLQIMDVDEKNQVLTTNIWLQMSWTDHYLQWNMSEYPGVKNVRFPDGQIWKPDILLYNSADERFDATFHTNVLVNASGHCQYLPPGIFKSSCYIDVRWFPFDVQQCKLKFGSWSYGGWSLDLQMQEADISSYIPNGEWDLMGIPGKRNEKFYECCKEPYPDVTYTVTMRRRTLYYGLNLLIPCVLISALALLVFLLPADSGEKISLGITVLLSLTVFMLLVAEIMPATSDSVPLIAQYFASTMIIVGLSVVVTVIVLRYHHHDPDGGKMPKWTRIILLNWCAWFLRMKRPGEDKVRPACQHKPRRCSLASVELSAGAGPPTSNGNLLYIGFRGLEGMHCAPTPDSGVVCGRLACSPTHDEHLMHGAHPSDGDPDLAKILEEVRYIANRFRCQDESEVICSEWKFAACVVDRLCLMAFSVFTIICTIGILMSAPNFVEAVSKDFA
Procedure, shortened: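 Radioligand displacement binding on rat cortical membranes, 2.5 h incubation, filtration and scintillation counting. Loss of specific binding fitted relative to DMSO.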

[10] = target: rat Somatostatin Receptor (SST), Sstr1 (gene 25033) (UniProt P28646); test: NVS_GPCR_rSST: NovaScreen (NVS) G Protein-Coupled Receptor Assay for rat Somatostatin Receptor (SST) (AID 2283314)
Sequence of rat Somatostatin Receptor (SST), Sstr1 (gene 25033) (P28646 whole entry, looked up): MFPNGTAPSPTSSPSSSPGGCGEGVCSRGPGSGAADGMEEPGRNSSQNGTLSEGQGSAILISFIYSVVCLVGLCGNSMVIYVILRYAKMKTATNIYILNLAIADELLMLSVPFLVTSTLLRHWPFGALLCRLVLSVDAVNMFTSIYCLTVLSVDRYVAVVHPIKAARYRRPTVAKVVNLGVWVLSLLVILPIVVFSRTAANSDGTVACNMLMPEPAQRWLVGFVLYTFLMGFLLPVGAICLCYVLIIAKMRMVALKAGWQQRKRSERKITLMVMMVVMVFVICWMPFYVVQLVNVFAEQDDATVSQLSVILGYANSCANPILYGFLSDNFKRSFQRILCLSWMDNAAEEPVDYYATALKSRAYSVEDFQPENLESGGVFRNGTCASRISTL
Procedure, shortened: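 Rat forebrain membranes; radioligand displacement read by filter-based scintillation counting 1 h after dosing. Primary screen in duplicate at 25 uM. Actives (e.g., 30% inhibition) were rerun as concentration-response to 50 uM max and fitted against DMSO.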

Structure (SMILES): COCCOc1cc2cc(C(=O)NC3CCN(C(C)C)CC3)n(CC(=O)Nc3ccc(Cl)cn3)c2cn1
- AC50 [1]: 15.3 µM (active)
- AC50 [2]: 10.1 µM (active)

Structure (SMILES): CN(C)c1ccc(N=NS(=O)(=O)O)cc1
- outcome [3]: inactive

Structure (SMILES): O=c1[nH]c2ccc(S(=O)CCN3CCC(Cc4ccc(F)cc4)CC3)cc2o1 (stereo not drawn)
- AC50 [1]: 3.46 µM (active)
- outcome [4]: inactive
- AC50 [2]: 1.88 µM (active)
- AC50 [5]: 0.609 µM (active)

Structure (SMILES): COc1ccc(/C=C/S(=O)(=O)NC(=O)c2ccc(C)cc2Cl)cc1
- outcome [6]: inactive

Structure (SMILES): CCOC(=O)c1ccc(C2CCC(NC[C@H](O)COc3ccc(O)c(NS(C)(=O)=O)c3)CC2)cc1 (stereo partly drawn)
- AC50 [4]: 8.67 µM (active)
- AC50 [5]: 23.4 µM (active)
- outcome [7]: inactive
- outcome [6]: inactive

Structure (SMILES): Nc1ccc(Nc2ccccc2)cc1
- AC50 [1]: 40.6 µM (active)
- AC50 [2]: 25 µM (active)

Structure (SMILES): CNCc1ccc(NC(=O)c2c[nH]c3c2C(=O)CCC3)cc1
- outcome [8]: inactive
- outcome [5]: inactive

Structure (SMILES): CC[C@H]1CC[C@H](NCc2cc3c(cc2OC)[C@H]2C[C@H]2C(=O)N3C)[C@H](c2ccccc2)N1
- AC50 [1]: 17.2 µM (active)
- AC50 [2]: 13.3 µM (active)
- outcome [8]: inactive
- AC50 [5]: 12.3 µM (active)
- AC50 [7]: 0.296 µM (active)
- AC50 [6]: 2.83 µM (active)
- outcome [9]: inactive

Structure (SMILES): CC1=CC(=O)CC(C)(C)C1
- outcome [4]: inactive

Structure (SMILES): COc1cccc(-c2ccc(/C=C\CN3CCCCCC3)cc2Cl)c1
- AC50 [1]: 18.7 µM (active)
- AC50 [2]: 2.99 µM (active)
- AC50 [5]: 4.39 µM (active)
- AC50 [6]: 15.2 µM (active)
- outcome [10]: inactive
- outcome [9]: inactive

Structure (SMILES): CCn1nc(Cc2ccccc2)cc1C1CCN(C[C@H]2C[C@H](N(C)[C@@H](C(=O)O)C(C)C)C[C@@H]2c2cccc(F)c2)CC1
- outcome [4]: inactive
- AC50 [6]: 7.28 µM (active)
- AC50 [9]: 15.5 µM (active)
